V-ATPase pH: regulators of yeast V-ATPase proton pumping, primary screen, pHLuorin cytosolic pH fluorescence; S. cerevisiae; hit rate 0.37% among 350,000; response, % at 10 µM; in the data active means response mostly above about 7.3%, no sharp cut-off; inactive means mostly below about 5.4%; further: actives read high
CTSL1 counter: Fasciola hepatica cathepsin L1 inhibitors, primary screen, counter-screen for PFM18AAP inhibitor project, biochemical, QFRET, fluorogenic peptide substrate; recombinant F. hepatica cathepsin L1, Z-Leu-Arg-MCA fluorescence; inhibition, % at 5.96 µM; hit rate 0.49% among 300,000; AID 1906, 2009;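 active means inhibition above the mean of all tested compounds plus 3 SD, set per screening campaign, cut at about 17% in these data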
iPSC survival up: enhancers of single-cell hiPSC survival, primary screen, ATPlite luminescence; 100% = ROCK inhibitor wells, 0% = DMSO; survival enhancement, % at 20 µM; hit rate 0.044% among 360,000; AID 602274, 2012; in the data active means survival enhancement above about 18%;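 further: cells exposed to compounds for 16 hours before the ATP read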
CR mimetic SO: reduction of superoxide in aged yeast, primary screen, HTS; hit rate 0.18% among 330,000; AID 2690, 2010; superoxide response (% of plate mean), % at 10 µM; S. cerevisiae aged cells, superoxide DHE fluorescence; stronger effect = lower value;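 active means superoxide response under a set limit, about three screen SD below normal, cut at about 65% in these data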;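 further: yeast aged for seven days with compound at 30 °C before DHE staining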
Superoxide pick: superoxide lowering in aged yeast cells, confirmation, cherry picked compounds. shares compounds with CR mimetic SO. S. cerevisiae aging, superoxide DHE fluorescence; stronger effect = lower value. superoxide response (% of plate), % at 10 µM. hit rate 1% among 850. AID 434994, 2010;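 active means superoxide signal below 65% of the plate average of sample wells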;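 further: cells aged with compound for 7 days at 30 degrees C before staining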
DHE fluor count: DHE quenching or ROS scavenging interference in aged yeast, artefact control for yeast caloric restriction mimetic project, S. cerevisiae BY4741, flow cytometry | shares compounds with CR mimetic SO | AID 435000, 2010 | DHE fluorescence; stronger effect = lower value | 850 tested, under 10 active | fluorescence response, % at 10 µM;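 active means fluorescence response below 15%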
Numbers stand for hits. Compounds with a hit are over-represented: about 1% of the library has one in this group of screens.

For N/C(=N\OC(=O)Cc1ccccc1[N+](=O)[O-])c1ccncc1 the results were V-ATPase pH inactive, CTSL1 counter inactive, iPSC survival up inactive and CR mimetic SO inactive.
Screening O=C(Cn1c(NCCCO)nc2ccccc21)c1ccc(Cl)cc1Cl returned V-ATPase pH inactive, CTSL1 counter inactive, iPSC survival up inactive and CR mimetic SO inactive.
Screening O=C(NC1CC1)C1CCN(c2ccc(S(=O)(=O)N3CCOCC3)cc2)CC1 returned V-ATPase pH inactive, CTSL1 counter inactive, iPSC survival up inactive, CR mimetic SO 65, Superoxide pick inactive and DHE fluor count inactive.
`CC(=O)NCCc1ccc(C(=O)COC(=O)c2cc(C)oc2C)cc1` gave V-ATPase pH inactive, iPSC survival up inactive and CR mimetic SO inactive.
Screening CC(=O)N(C)C(c1ccc(N(C)C)cc1)c1nnnn1-c1c(C)cccc1C (stereo not given) returned V-ATPase pH inactive, CTSL1 counter inactive, iPSC survival up inactive and CR mimetic SO inactive.
Cc1ccc(CN=c2c([N+](=O)[O-])nn(-c3ccc(Cl)cc3)n2O)cc1 was read as V-ATPase pH inactive, CTSL1 counter inactive, iPSC survival up inactive and CR mimetic SO inactive.
Screening CCCCCc1cc(=O)oc2c(C(CCN3CCCC3)c3ccc(N(C)C)cc3)c(OC)cc(OC)c12 (stereo not given) returned V-ATPase pH inactive, CTSL1 counter inactive, iPSC survival up inactive and CR mimetic SO inactive.
COc1ccc(CC(=O)N(Cc2ccccc2)c2cccc(C)c2)cc1OC was read as V-ATPase pH inactive, CTSL1 counter inactive, iPSC survival up inactive, CR mimetic SO 64, Superoxide pick inactive and DHE fluor count inactive.
Cc1cccc(C)c1NC(=O)CNCC(=O)Nc1c(C)cccc1C was read as V-ATPase pH inactive, CTSL1 counter inactive, iPSC survival up inactive and CR mimetic SO inactive.
`COc1ccc(OC)c(-c2cc(C(=O)Nc3ccccc3C(N)=O)c3ccccc3n2)c1` gave V-ATPase pH inactive, CTSL1 counter inactive, iPSC survival up inactive and CR mimetic SO inactive.
Screening CCCNC(=O)c1ccc2c(=O)c(O)c(-c3ccc(Cl)c([N+](=O)[O-])c3)[nH]c2c1 returned V-ATPase pH inactive, CTSL1 counter inactive, iPSC survival up inactive, CR mimetic SO 64, Superoxide pick inactive and DHE fluor count inactive.
COc1ccccc1N1CCN(S(=O)(=O)c2cn(C)cn2)CC1 was read as V-ATPase pH inactive, CTSL1 counter inactive, iPSC survival up inactive, CR mimetic SO 65, Superoxide pick inactive and DHE fluor count inactive.
COc1ccc(C(=O)NCc2cccnc2)cc1Br was read as V-ATPase pH inactive, CTSL1 counter inactive, iPSC survival up inactive and CR mimetic SO inactive.
`C=CCn1c(SCC(=O)Nc2ccc3c(c2)OCCO3)nnc1-c1ccco1` gave V-ATPase pH inactive, CTSL1 counter inactive, iPSC survival up inactive, CR mimetic SO inactive, Superoxide pick inactive and DHE fluor count inactive.
For O=C(NCCc1ccccc1)C1CCN(S(=O)(=O)N2CCCCC2)CC1 the results were V-ATPase pH inactive, CTSL1 counter inactive, iPSC survival up inactive and CR mimetic SO inactive.
`Cc1ccccc1-c1cc2nc(-c3ccc([N+](=O)[O-])cc3)cc(=O)n2[nH]1` gave V-ATPase pH inactive, CTSL1 counter inactive, iPSC survival up inactive and CR mimetic SO inactive.
Screening OCCN(CC#CCn1c2ccccc2c2ccccc21)CCO returned V-ATPase pH inactive, CTSL1 counter inactive, iPSC survival up inactive, CR mimetic SO inactive, Superoxide pick inactive and DHE fluor count inactive.
`Cc1ccsc1-c1nc(CN2CCN(C)C(=O)[C@@H]2C)c(C)o1` gave V-ATPase pH inactive, CTSL1 counter inactive, iPSC survival up inactive and CR mimetic SO inactive.
Screening CCOC(=O)c1c(C)nc2ccc(Cl)cc2c1-c1ccccc1 returned V-ATPase pH inactive, CTSL1 counter inactive, iPSC survival up inactive, CR mimetic SO 62, Superoxide pick inactive and DHE fluor count inactive.
Cc1ccc(/C=N/NC(=O)c2nnn(-c3nonc3N)c2CSc2ccccc2)cc1 was read as V-ATPase pH inactive, CTSL1 counter inactive, iPSC survival up inactive and CR mimetic SO inactive.
Screening CCCCn1c2ccccc2c2cc(CC(N)=O)ccc21 returned V-ATPase pH inactive, CTSL1 counter inactive, iPSC survival up inactive, CR mimetic SO inactive, Superoxide pick inactive and DHE fluor count inactive.
Screening Cc1ccc(C)c(S(=O)(=O)N2CCCN(C)CC2)c1 returned V-ATPase pH inactive, CTSL1 counter inactive, iPSC survival up inactive and CR mimetic SO inactive.
Screening O=C(NC1CC1)c1ccc(CSCc2ccc(Cl)cc2)o1 returned iPSC survival up inactive.
Cc1ccc2[nH]c(=O)c(CN(CCO)C(=O)N(C)C)cc2c1 was read as V-ATPase pH inactive, CTSL1 counter inactive, iPSC survival up inactive and CR mimetic SO inactive.
O=c1ccn(C2CCCCC2)c(=O)[nH]1 was read as iPSC survival up inactive.
Screening Cn1c(-c2ccc(Cl)nc2)nc2ccccc21 returned V-ATPase pH inactive, CTSL1 counter inactive, iPSC survival up inactive and CR mimetic SO inactive.
`Cc1ccc(C)c(S(=O)(=O)Nc2ccc(O)cc2)c1` gave V-ATPase pH inactive, CTSL1 counter inactive, iPSC survival up inactive, CR mimetic SO inactive, Superoxide pick inactive and DHE fluor count inactive.
`COC(=O)CSc1nnc(-c2ccc(OC)c(OC)c2)o1` gave V-ATPase pH inactive, CTSL1 counter inactive, iPSC survival up inactive, CR mimetic SO inactive, Superoxide pick inactive and DHE fluor count inactive.
COc1ccccc1N1CCN(C(=O)CSc2nnc3c4ccccc4nc(Cc4ccccc4)n23)CC1 was read as CTSL1 counter inactive and CR mimetic SO inactive.
For CCCCC(=O)N(C)c1c(C)nc2ccc(C(=O)Nc3cccc(OC)c3)cn12 the results were iPSC survival up inactive.
O=c1c2sc(-c3ccccc3)cc2nc2n1CCC2 was read as V-ATPase pH inactive, CTSL1 counter inactive, iPSC survival up inactive, CR mimetic SO 48, Superoxide pick inactive and DHE fluor count inactive.
For CC(C)CN=CC1=C(O)c2ccccc2C1=O the results were V-ATPase pH inactive, CTSL1 counter inactive, iPSC survival up inactive and CR mimetic SO inactive.
Screening COC(=O)c1ccc(Nc2nnc(-c3ccc(C)c(S(=O)(=O)NCC4CCCO4)c3)c3ccccc23)cc1 (stereo not given) returned V-ATPase pH inactive, CTSL1 counter inactive, iPSC survival up inactive, CR mimetic SO inactive, Superoxide pick inactive and DHE fluor count inactive.
